# Results published in PubChem BioAssay AID1851 (National Center for Advancing Translational Sciences (NCATS), 2009).
# Where “and” joins values, the source holds several entries; their conditions need not be identical. Identical values can stand only once. The campaign covered roughly 16,000 compounds. About 2,600 (16%) were called active. About 20% were inconclusive and are not listed. The call rests on the fitted dose curve; in most records, active means well fitted curve in the direction sought with a large enough effect; inconclusive means small, poorly fitted or top-dose-only effect, or effect the other way; inactive means no such curve, though single readings can be large or run the other way. These entries were drawn from the full list.
# Target: Cytochrome P450 2D6 (Homo sapiens) (UniProt P10635)
# Test: Cytochrome panel assay with activity outcomes
# Conditions: recombinant CYP, pro-luciferin dealkylation, luminescence, p450-cyp2d6; series mostly up to 57.1 µM; activity, negative = inhibition: at the top concentration
# On the % scale 0 is the no-effect control and ±100 the full control effect.
# Sequence of Cytochrome P450 2D6 (Homo sapiens) (P10635 whole entry, looked up): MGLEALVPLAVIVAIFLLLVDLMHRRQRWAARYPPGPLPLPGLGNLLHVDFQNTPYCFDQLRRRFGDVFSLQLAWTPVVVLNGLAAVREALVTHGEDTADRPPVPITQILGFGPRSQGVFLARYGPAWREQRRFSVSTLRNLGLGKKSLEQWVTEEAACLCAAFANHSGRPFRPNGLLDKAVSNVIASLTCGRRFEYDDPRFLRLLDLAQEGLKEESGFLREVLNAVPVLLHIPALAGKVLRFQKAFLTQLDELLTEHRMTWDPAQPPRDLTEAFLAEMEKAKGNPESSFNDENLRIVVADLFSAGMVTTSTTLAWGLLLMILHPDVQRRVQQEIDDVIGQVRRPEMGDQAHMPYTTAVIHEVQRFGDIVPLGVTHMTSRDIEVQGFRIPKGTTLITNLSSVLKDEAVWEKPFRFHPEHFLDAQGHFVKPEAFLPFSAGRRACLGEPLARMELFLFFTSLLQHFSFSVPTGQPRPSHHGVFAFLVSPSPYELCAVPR
SMILES,"activity, negative = inhibition",AC50
COCCN(CCOC)S(=O)(=O)c1ccc(C(=O)Nc2nc(C)c(C(C)=O)s2)cc1,-11.8% (inactive),–
CC(C)(C)c1ccc(C(=O)N2CCC(C(=O)NCCC3=CCCCC3)CC2)cc1,–,22.4 µM (active)
CCC(C)NS(=O)(=O)c1ccc(NC(=O)CCC2CCCCC2)cc1 (stereo not given),-5.09% (inactive),–
CCN(Cc1cc(Cl)cc(C)c1O)Cc1c(O)ccc2ccccc12,–,1.26 µM (active)
COC(=O)c1c(C)nc2ccccc2c1C(=O)O,8.63% (inactive),–
CN(C)C(=O)c1ccc(-c2cc(NCc3cccnc3)ncn2)cc1,-7.64% (inactive),–
COc1ccc(-c2nnc3n2N=C(C)CS3)cc1,14.1% (inactive),–
Fc1ccc2nc(Nc3nc4c(s3)CCCC4)sc2c1,-30% (inactive),–
Cc1ccc(-c2ccnc(=S)[nH]2)cc1,-14.8% (inactive),–
CCOC(=O)CCN1C(=O)[C@H]2[C@H]3[C@H](O)[C@H](O)C/C(=N/OC[C@@H](O)COCc4ccco4)[C@H]3CC[C@@H]2C1=O,8.09% [at 11.4 µM] (inactive),–
COc1cccc(N=Cc2c[nH][nH]c2=O)c1,-11.7% (inactive),–
CC(C)NC(=O)CC(=O)N/N=C/c1ccc(F)cc1,-0.0465% (inactive),–
C[C@@H]1O[C@@H](n2cc(F)c(=O)[nH]c2=O)[C@H](O)[C@@H]1O,2.47% (inactive),–
N=C1SCC(=O)N1c1nc(-c2ccccc2)cs1,7.13% (inactive),–
O=C(O)[C@@H](O)[C@@H](O)[C@@H](O)[C@@H](O)C(=O)O (tested in a mixture with another compound),-8.07% [at 25.6 µM] (inactive),–
CCCCN=C1N/C(=C\c2ccco2)C(=O)N1c1ccccc1,-29.6% (inactive),–
CNS(=O)(=O)c1ccccc1C(=N)c1ccccc1,19.2% [at 11.4 µM] (inactive),–
CS(=O)(=O)N1N=C(c2ccc(Br)cc2)CC1c1ccc2c(c1)OCO2 (stereo not given),–,0.631 µM (active)
CSc1ccc(NC(=O)Nc2cc(C)ccn2)cc1,-10.4% [at 11.4 µM] (inactive),–
COc1cccc(CNCc2ccc(SC)cc2)c1OC,–,3.16 µM (active)
COC(=O)c1c(-c2ccccc2)csc1NC(=O)CSc1ncnc2sc(C)c(C)c12,16.2% (inactive),–
Cc1ccccc1-c1nc(NC2CCNCC2)c2ccccc2n1,-3.84% (inactive),–
COc1cc2nc(SCc3ccc(Cl)cc3Cl)n(Cc3cccs3)c(=N)c2cc1OC,–,2.24 µM (active)
C[C@@H]1O[C@@H](O)[C@@H](O)[C@H](O)[C@H]1O,-0.841% [at 11.4 µM] (inactive),–

SMILES,"activity, negative = inhibition",AC50
C[C@H](Nc1ncnc2sc3c(c12)CCC3)C(=O)O,0.707% (inactive),–
O=S(=O)(c1ccccc1S(=O)(=O)N1CCCCC1)N1CCCCC1,-8.09% (inactive),–
CCC/C=C(\CCC)C(NS(=O)(=O)c1cccc2cccnc12)c1ccc(-c2ccccc2)cc1 (stereo not given),3.7% (inactive),–
O=C(O)CC[C@@H](C(=O)O)N1C(=O)[C@@H]2[C@@H]3CC[C@H](C3)[C@@H]2C1=O,13.3% [at 11.4 µM] (inactive),–
COc1ccc(CCn2c3c(c(=O)[nH]c2=O)C(NC(=O)c2cccs2)(C(F)(F)F)C(=O)N3)cc1OC (stereo not given),1.98% (inactive),–
COCCNc1ccnc(-c2ccccc2C)n1,-6.07% (inactive),–
O=C(O)C(Cl)(c1ccccc1)c1ccccc1,6.11% [at 11.4 µM] (inactive),–
O=C(c1cnccn1)N1CCC[C@@]2(CCN(Cc3ccncc3)C2)C1,-14.8% (inactive),–
CSCC[C@H](NC(=O)CC(C)(C)C)c1nc2ccccc2[nH]1,-2.27% (inactive),–
COCCn1c(Cc2ccccc2)nnc1SCc1nc2ccccc2c(=O)[nH]1,7.43% (inactive),–
Cc1oc2c(C)c(O)ccc2c(=O)c1-c1ccc2ccccc2n1,-5.6% (inactive),–
COc1ccccc1OCC(=O)NNC(=O)c1cnccn1,10.5% (inactive),–
O=c1c(-c2ccc(Cl)cc2)[n+]([O-])c2ccccc2n1OCc1ccccn1,14.8% (inactive),–
O=C(COc1ccc([N+](=O)[O-])cc1)NN=C1CCCC1,-17.7% (inactive),–
CCC(=O)N(Cc1ccco1)c1nc(-c2ccccc2)cs1,-25% (inactive),–
O=C(O)c1nnsc1-c1csnn1,-6.92% [at 11.4 µM] (inactive),–
Cc1cccc(CNc2nc(-c3ccc4c(c3)OCO4)nc3ccccc23)c1,–,20 µM (active)
Cc1ccc(NC(=O)C(C)N2C(=O)C3C4CC(C(Br)C4Br)C3C2=O)cc1 (stereo not given),-6.68% (inactive),–
O=C1NCCCC1C(=O)Nc1ccccc1C(F)(F)F (stereo not given),-13.4% (inactive),–
Cc1ccc(C(=O)C(OC(=O)CNS(=O)(=O)c2ccccc2)c2ccccc2)cc1 (stereo not given),15.4% (inactive),–
C/C(=N\NC(=O)c1cccc(C)c1)c1cccc(NC(=O)c2ccco2)c1,-0.781% (inactive),–
CN(Cc1ccco1)c1cc(-c2cccnc2)ncn1,-7.76% (inactive),–
Cc1noc(C)c1-c1ccc2ncnc(N3CCOCC3)c2c1,8.01% (inactive),–
CN[C@]1(C)[C@@H]2CC[C@@H](C2)C1(C)C,5.59% (inactive),–

SMILES,"activity, negative = inhibition",AC50
CCCCc1ccc(-c2nc(NC(=O)C3C4CCC(O4)C3C(=O)O)sc2C)cc1 (stereo not given),-28.7% (inactive),–
Cc1ccc(-c2nnc(-c3ccc(NC(=O)c4cccs4)cc3)o2)cc1,0.249% (inactive),–
CCN1CCc2c(sc(N)c2C(N)=O)C1,-8.92% (inactive),–
CCOc1cc(C)c(S(=O)(=O)Nc2ccc3cn[nH]c3c2)cc1C,–,0.631 µM (active)
NC(=NCCCCCCN=C(N)/N=C(\N)Nc1ccc(Cl)cc1)/N=C(\N)Nc1ccc(Cl)cc1,–,7.94 µM (active)
CCCSc1nc(NCc2ccco2)c2c3c(sc2n1)COC(C)(C)C3,–,14.1 µM (active)
CC(C)Oc1cccc(-n2c(CCc3c[nH]c4ccc(Br)cc34)nc3ccccc3c2=O)c1,5.78% (inactive),–
Cn1ncc([N+](=O)[O-])c1C(=O)N1CCOCC1,15.1% (inactive),–
Cn1c(=O)[nH]c(=O)c2c1nc(CN1CCOCC1)n2Cc1ccccc1,6.42% (inactive),–
Cc1ccc(C)c(NC(=O)Cn2nnc(C(=O)Nc3c(C)cccc3C)c2N)c1,-25.4% (inactive),–
Cc1cc(C)c(S(=O)(=O)Nc2ccccc2C(F)(F)F)c(C)c1,–,6.31 µM (active)
O=C(Nc1cccc(Cl)c1Cl)c1snnc1-c1ccccc1,–,10 µM (active)
CNCCCC1c2ccccc2C=Cc2ccccc21,–,15.8 µM (active) and 3.98 µM (active)
COc1ccc(/C=N/NC(=O)c2ccccc2)cc1CN1CCN(c2ccc(F)cc2)CC1,–,25.1 µM (active)
COC(=O)C/C=C\[C@@H](C)[C@@H](/C=N\O[C@@H](C)c1cn([C@H]2COC[C@H]2O)nn1)NS(=O)(=O)c1ccc(C)cc1,5.15% [at 11.4 µM] (inactive),–
Cc1ccc(S(=O)(=O)Nc2ccccc2C=O)cc1,-1.56% [at 11.4 µM] (inactive),–
Cc1ccc(-c2nn(C)c(=O)c3ccccc23)cc1CNC(=O)Cn1nc(-c2ccccc2)c2ccccc2c1=O,-9.89% (inactive),–
O=C(Nc1ccc2oc(=O)c(C(=O)O)cc2c1)Oc1ccccc1,-5.11% [at 11.4 µM] (inactive),–
CC1=C(C(N)=O)C(c2cccs2)n2nc(-c3cccc(Cl)c3)nc2N1 (stereo not given),-10.2% (inactive),–
Cc1cnc(CNc2nc(-c3ccc(C(=O)N(C)C)cc3)nc3ccccc23)cn1,-18.2% (inactive),–
CCCc1cc(=O)[nH]c(=S)[nH]1,8.48% [at 25.6 µM] (inactive),–
Cc1cccc(C)c1NC(=O)CCN1C(=O)C2C3CCC(C3)C2C1=O (stereo not given),-0.973% (inactive),–
Cc1ccc(C)c(CN2C(=O)C3CCCN3c3ccc(C#N)cc32)c1 (stereo not given),-24.5% (inactive),–
CC(=O)c1cc2ccccc2oc1=O,-7.3% [at 25.6 µM] (inactive),–

SMILES,"activity, negative = inhibition",AC50
Cc1nc(SCc2cccc(Oc3ccccc3)c2)n[nH]1,–,14.1 µM (active)
Cc1cc(SCC(=O)c2ccccc2)nc(SCC(=O)c2ccccc2)n1,7.93% (inactive),–
CNC(=O)[C@H]1O[C@H](n2cnc3c(NCc4cccc(I)c4)ncnc32)[C@@H](O)[C@@H]1O,-3.89% (inactive),–
O=S(=O)(N/N=C\c1cccn1-c1ccccc1)c1ccc2ccccc2c1,–,5.01 µM (active)
CCOC(=O)c1[nH]c(C)c(C)c1C,-3.5% (inactive),–
COc1ccc(/C=N/OCc2nc3c4c(ncn3n2)Oc2ccc3ccccc3c2C4c2ccccc2)cc1 (stereo not given),-1.08% (inactive),–
COCCCNC(=O)/C=C/c1cccc(Cl)c1,-6.77% (inactive),–
CN1CCN(S(=O)(=O)c2cc([N+](=O)[O-])ccc2N2CCCCCC2)CC1,-22.5% (inactive),–
CC(C)C(NC(=O)C1CCCCC1)C(=O)NCc1ccccn1 (stereo not given),18.3% (inactive),–
O=C(O)c1ccccc1C(=O)Nc1ccc(S(=O)(=O)Nc2nccs2)cc1,6.16% [at 25.6 µM] (inactive),–
Cc1cc(-c2cc(C)c(O)c(C(C)(C)C)c2)cc(C(C)(C)C)c1O,-4.06% [at 11.4 µM] (inactive),–
O=C1CCCc2ccccc2N1Cc1ccccc1Cl,-16.5% (inactive),–
COCC(=O)N1CCN(c2ccc([N+](=O)[O-])cc2)CC1,13.8% (inactive),–
Cc1cccc(CN2CCN(CC(=O)O)C2=O)c1,-7.44% (inactive),–
CCOc1cccc(/C(O)=C2/C(=O)C(=O)N(Cc3ccco3)C2c2ccncc2)c1 (stereo not given),-8.05% (inactive),–
O=[N+]([O-])c1ccc(/C=N/N/C(=N/c2ccccn2)c2ccccn2)cc1,-12.1% (inactive),–
Cc1ccc(-c2nc3ncccn3c2NC(=O)C2CC2)cc1,-1.06% (inactive),–
O=C(CCN1C(=O)C2C3C=CC(C3)C2C1=O)N1CCN(c2cccc(Cl)c2)CC1 (stereo not given),-26.2% (inactive),–
Cc1ccccc1-c1ccc2ncnc(NCc3cccs3)c2c1,–,10 µM (active)
COCCNC(=O)c1sc2nc(-c3ccccc3)cn2c1C,-5.78% (inactive),–
CCCCNC(=O)NS(=O)(=O)c1cnccc1Sc1ccc(Cl)cc1,16.8% (inactive),–
Cc1n[nH]c(C)c1S(=O)(=O)N1CCOCC1,13.9% (inactive),–
CC1=C(C(=O)Nc2ccccc2)C(c2ccco2)NC(=S)N1 (stereo not given),-19.7% (inactive),–
